# Source: ChEMBL document CHEMBL3433997, “St. Jude Leishmania screening dataset” (2016)
# Biological target: Hexose transporter 1 (Plasmodium falciparum) (UniProt O97467)
# Assay: ST_JUDE_LEISH: Cytotoxicity at 2uM final concentration against transgenic Leishmania Mexicana promastigotes LmPfHT that are glucose transport deficient and complemented with the Plasmodium falciparum hexose transporter. Activity is measured by DNA content using SYBR green in vitro
# Type: functional
row,Compound,inhibition [%]
1,O=C(O[C@H]1CN[C@H](C#Cc2cc3c(Nc4ccc(OCc5cccc(F)c5)c(Cl)c4)ncnc3s2)C1)N1CCCC1,6.01
2,CCCc1cc(Cc2cnc(N)nc2N)cc(CCC)c1OCCCCC(=O)O,1.3
3,COc1ccc2ncc(F)c(CCN3CCC(CNCc4cccc5c4OCO5)CC3)c2n1,1.39
4,Cc1nnsc1C(=O)Nc1cccc(-c2ccc(-c3nc4cccc(C)c4[nH]3)s2)c1,1.77
5,CCc1ccc(CN(Cc2ccc(C)cc2)Cc2ccc(NC(C)=O)cc2)cc1,3.95
6,O=C1CCCN1CCCNCc1cccc(-c2ccc(-c3nc4cc(C(F)(F)F)ccc4[nH]3)cc2)c1,13
7,NC(=O)c1ccsc1NC(=O)CNC(c1ccccc1)c1ccccc1,3.09
8,CCCC(C)Nc1nc(C)cc(N[C@@H](Cc2ccccc2)C(=O)Nc2ccc(OC)cc2)n1 (stereo not given in full),5.6
9,CCCCn1c(N)c(N(Cc2ccco2)C(=O)C=Cc2cc(OC)c3c(c2)OCCO3)c(O)nc1=O,1.02
10,CCOC(=O)c1ccc(NC(=O)N[C@@H](Cc2ccc(O)cc2)C(=O)NC2CCN(Cc3ccc4c(c3)OCO4)CC2)cc1,2.47
11,CC(=O)c1ccc(-c2ccc(C(=O)NCCCCN3CCC(c4ccc5c(c4OCC(N)=O)CCCC5)CC3)cc2)s1,0.76
12,Cc1cnc(-c2ccc(NC(=O)c3coc4ccc(N5CC(C)N(C)C(C)C5)cc34)cc2)o1 (stereo not given),1.55
13,CC(=O)Nc1ccccc1OCc1cc2cc(C(=O)N3CCC(N4C(=O)OCc5ccccc54)CC3)ccc2o1,2.89
14,Cn1nc(-c2ccc(CN[C@@H]3CCc4ccc(O)cc43)cc2)c2cnc(NCCCN3CCCC3)nc21,0.42
15,CCN(CC(C)O)C(=O)c1ccc(-c2cccc(-c3nc4cccc(C)c4[nH]3)c2)cc1 (stereo not given),1.63
16,COc1ccc(N2CCN(CCCCNCc3ccc(NC(=O)c4cc(Cl)cc(Cl)c4)cc3)CC2)c(OC)c1,2.32
17,COc1cc(Cc2cnc(N)nc2N)cc(OC)c1OCCCCCN1C(=O)c2ccccc2C1=O,-0.4
18,CN1CCCN(Cc2ccc(-c3ccc(NC(=O)c4cccc(C#N)c4)cc3)cc2)CC1,0.34
19,Cc1cc(NC(c2ccc(Cl)cc2)c2ccc3cccnc3c2O)no1 (stereo not given),22.8
20,CS(=O)(=O)N1CC2(CCN(CCC(NC(=O)NCc3ccc(Cl)c(Cl)c3)c3ccc(Cl)c(Cl)c3)CC2)c2ccccc21 (stereo not given),-2.55
21,CC1(C)NC(N)=NC(=N)N1OCCCNC(=O)c1ccc([N+](=O)[O-])cc1,3.33
22,COc1cc(C(=O)Nc2cccc(-c3nc4ccccc4[nH]3)c2)cc(OC)c1OC,1.94
23,O=C(Cc1ccc(NC(=O)c2ccc(O)c(-c3ccc(Cl)c(Cl)c3)c2)cc1)NCCc1ccc(Cl)c(Cl)c1,2.38
24,CCCCCCN1CCN(Cc2cccc(NC(=O)c3cccc(OCC)c3)c2)CC1,13.5
25,COc1ccc2nc(C)cc(Nc3ccc(Oc4ccc(Br)c5ccccc45)c(Cl)c3)c2c1,8.7
